From PubChem BioAssay
Active and inactive are the calls of the source. Unless noted, how the calls were made is not given here.

Experiments:
[1] = A549 cell viability effects, profiling panel, calcein-AM fluorescence, 48 h, basal (AID 1162); conditions: higher = more signal; further: test concentration not given here
[2] = adipocyte viability effects, profiling panel, cell-based, 3T3-L1 adipocytes, calcein-AM fluorescence, 48 h, basal (AID 1163); conditions: 3T3-L1 adipocytes viability, higher = more signal; further: test concentration not given here
[3] = HepG2 cell viability effects, profiling panel, calcein-AM fluorescence, 48 h, basal (AID 1164); conditions: higher = more signal; further: test concentration not given here
[4] = MM1S cell viability effects, profiling panel, calcein-AM fluorescence, 48 h, basal (AID 1165); conditions: higher = more signal;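 further: viability of MM1S multiple myeloma cells under basal unstimulated conditions; test concentration not given here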
[5] = basal RPMI8226 viability, no added stimulus, profiling panel, cell-based, calcein-AM fluorescence, 48 h, PK04 Diversity Set (AID 1166); conditions: RPMI8226 myeloma viability, higher = more signal;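 further: cells grown under basal conditions without added stimulus; test concentration not given here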
[6] = basal HepG2 mitochondrial membrane potential changes, profiling panel, cell-based, JC-1 fluorescence, 24 h, 100 nL compound (AID 1167); conditions: higher = more signal; further: test concentration not given here
[7] = basal 3T3-L1 adipocyte mitochondrial potential changes, profiling panel, cell-based, JC-1 fluorescence, 3T3-L1 adipocytes, 24 h, 100 nL compound (AID 1168); conditions: JC-1 mitochondrial fluorescence, higher = more signal, called active from +8 up or from −8 down; further: test concentration not given here
[8] = basal RPMI8226 mitochondrial membrane potential changes, profiling panel, cell-based, JC-1 fluorescence, 24 h, 100 nL compound (AID 1169); conditions: RPMI8226 myeloma, JC-1 mitochondrial potential fluorescence, higher = more signal; further: test concentration not given here
[9] = basal MM1S mitochondrial membrane potential changes, profiling panel, cell-based, JC-1 fluorescence, 24 h, 100 nL compound (AID 1170); conditions: higher = more signal; further: test concentration not given here
[10] = A549 lung cancer cell viability effects, profiling panel, resazurin fluorescence, 24 h, PK04 Diversity Set (AID 1171); conditions: higher = more signal, called active from +8 up or from −8 down; further: test concentration not given here
[11] = HepG2 liver cancer cell viability effects, profiling panel, resazurin fluorescence, 24 h, PK04 Diversity Set (AID 1172); conditions: higher = more signal; further: test concentration not given here
[12] = basal S. cerevisiae growth modulation, no modifier, primary screen, OD600, strain BY4716, 24 h, basal condition (AID 1173); conditions: OD600, 24 h, higher = more signal, called active from +8 up or from −8 down
[13] = MM1S myeloma cell viability, profiling panel, resazurin fluorescence, basal, 24 h, PK04 Diversity Set (AID 1174); conditions: higher = more signal, called active from +8 up or from −8 down;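 further: MM1S multiple myeloma cell line; test concentration not given here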
[14] = target: Dihydroorotate dehydrogenase (quinone), mitochondrial (Plasmodium falciparum (isolate 3D7)) (UniProt Q08210); experiment: PfDHODH enzyme inhibitors, primary screen, biochemical, C-terminal His tag, absorbance 600 nm (AID 1175); conditions: DCIP absorbance 600 nm, higher = more signal, called active from +8 up or from −8 down;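 further: recombinant parasite enzyme with a five histidine tag at its C terminus; test concentration not given here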
[15] = P. aeruginosa biofilm formation inhibitors, primary screen, strain PAO1, LB-PBS medium, absorbance 600 nm (AID 1176); further: test concentration not given here; conditions: P. aeruginosa PAO1 growth/biofilm, A600, 12 h; higher = more signal
[16] = S. cerevisiae RM11-1a growth modifiers, primary screen, strain RM11-1a, OD600, basal, 24 h (AID 1177); conditions: OD600, 24 h, higher = more signal, called active from +8 up or from −8 down;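 further: cultures grown under basal conditions with no added stressor; test concentration not given here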
[17] = E. coli acrAB mutant growth effects, primary screen, E. coli filamentation inducers, strain DRC39, OD650, 24 h (AID 1178); conditions: higher = more signal, called active from +8 up or from −8 down;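 further: growth measured as culture turbidity by optical density at 650 nm; test concentration not given here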
[18] = E. coli acrAB mutant growth effects, primary screen, E. coli filamentation inducers, strain DRC39, OD650, 48 h (AID 1179);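 further: screen aims at cell division blockers that make cells filament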; conditions: E. coli DRC39 delta-acrAB growth, higher = more signal, called active from +8 up or from −8 down
[19] = RPMI8226 myeloma cell viability, profiling panel, resazurin fluorescence, basal, 24 h, PK04 Diversity Set (AID 1180); conditions: higher = more signal;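 further: RPMI8826 multiple myeloma cell line at 5000 cells per well; test concentration not given here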
[20] = target: E3 ubiquitin-protein ligase XIAP (Homo sapiens) (UniProt P98170); experiment: XIAP binders, primary screen, biophysical, small-molecule microarray, fluorescence 635 nm (AID 1181); conditions: small-molecule microarray binding, higher = more signal;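 further: score merges 667 nm emission and signal to noise over triplicate slides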
Sequence of E3 ubiquitin-protein ligase XIAP (Homo sapiens) (P98170 whole entry, looked up): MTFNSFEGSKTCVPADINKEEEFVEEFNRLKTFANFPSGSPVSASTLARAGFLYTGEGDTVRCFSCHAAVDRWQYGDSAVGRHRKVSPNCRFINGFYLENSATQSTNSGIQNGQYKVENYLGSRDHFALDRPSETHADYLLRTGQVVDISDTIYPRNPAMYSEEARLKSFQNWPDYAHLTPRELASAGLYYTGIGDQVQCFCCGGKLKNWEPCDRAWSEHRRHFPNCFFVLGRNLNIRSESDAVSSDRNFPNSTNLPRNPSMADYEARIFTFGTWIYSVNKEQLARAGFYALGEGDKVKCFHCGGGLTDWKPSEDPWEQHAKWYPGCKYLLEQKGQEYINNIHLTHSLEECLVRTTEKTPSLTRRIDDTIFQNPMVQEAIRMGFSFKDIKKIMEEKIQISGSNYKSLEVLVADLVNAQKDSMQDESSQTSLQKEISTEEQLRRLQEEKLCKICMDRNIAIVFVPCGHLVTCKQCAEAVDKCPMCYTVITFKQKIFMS

Sequence of Dihydroorotate dehydrogenase (quinone), mitochondrial (Plasmodium falciparum (isolate 3D7)) (Q08210 whole entry, looked up): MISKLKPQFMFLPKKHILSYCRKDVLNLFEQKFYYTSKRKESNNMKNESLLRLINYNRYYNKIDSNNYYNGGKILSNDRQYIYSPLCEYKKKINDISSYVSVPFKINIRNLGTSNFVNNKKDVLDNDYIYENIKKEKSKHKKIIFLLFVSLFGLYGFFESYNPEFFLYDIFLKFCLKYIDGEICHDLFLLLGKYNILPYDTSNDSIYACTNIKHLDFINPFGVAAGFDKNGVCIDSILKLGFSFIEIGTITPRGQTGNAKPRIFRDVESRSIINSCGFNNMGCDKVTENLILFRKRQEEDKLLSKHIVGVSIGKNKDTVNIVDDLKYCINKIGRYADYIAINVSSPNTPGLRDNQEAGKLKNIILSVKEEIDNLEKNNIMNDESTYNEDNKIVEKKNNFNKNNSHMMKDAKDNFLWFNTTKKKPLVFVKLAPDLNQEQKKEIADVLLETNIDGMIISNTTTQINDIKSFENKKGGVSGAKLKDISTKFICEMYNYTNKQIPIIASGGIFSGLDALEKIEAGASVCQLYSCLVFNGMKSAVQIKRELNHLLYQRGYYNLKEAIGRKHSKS

Row | Compound | z-score [1] | z-score [2] | z-score [3] | z-score [4] | z-score [5] | z-score [6] | z-score [7] | z-score [8] | z-score [9] | z-score [10] | z-score [11] | z-score [12] | z-score [13] | composite z-score [14] | z-score [15] | z-score [16] | z-score [17] | z-score [18] | z-score [19] | composite z-score [20]
1 | COC(=O)c1nc2oc1CC[C@@H](CO)NC(=O)N(C)Cc1cn(nn1)C[C@H](Cc1ccccc1)NC2=O | -0.0651 | -0.734 | 0.786 | 0.648 | 0.854 | 0.136 | 0.694 (inactive) | 0.263 | -1.48 | -0.0624 (inactive) | 0.395 | -7.59 (inactive) | 0.456 (inactive) | -0.773 (inactive) | 0.113 (inactive) | 0.219 (inactive) | 0.0613 (inactive) | 0.72 (inactive) | 0.407 | -0.117
2 | CN1C(=O)C2C=CC(C(O)C(c3ccccc3)c3ccccc3)N(Nc3ccccc3)C2C1=O (stereo not given) | 0.322 | -0.648 | -0.0678 | -1.34 | -1.07 | -1.66 | -0.981 (inactive) | 0.212 | -0.179 | 0.46 (inactive) | -0.562 | -2.21 (inactive) | -0.978 (inactive) | 0.0016 (inactive) | 1.16 (inactive) | -0.238 (inactive) | -1.31 (inactive) | -1.38 (inactive) | -1.2 | 0.21
3 | C=C(C)[C@@H]1CC=C(C(O)C2C=CC3C(=O)N(Cc4ccccc4)C(=O)C3N2n2cnnc2)CC1 (stereo not given in full) | -0.675 | 0.233 | -1.05 | 0.364 | -0.176 | -0.458 | -0.403 (inactive) | 0.666 | -2.13 | 0.159 (inactive) | -0.429 | 0.349 (inactive) | -0.893 (inactive) | -0.295 (inactive) | 0.878 (inactive) | -0.616 (inactive) | 0.518 (inactive) | -0.66 (inactive) | -0.334 | 1.74
4 | COc1ccc(CCNC(=O)[C@@]2(C)c3ccccc3C(=O)N(Cc3ccccc3)[C@H]2c2ccc(CO)cc2)cc1 | -0.973 | 0.456 | -0.833 | -0.886 | -2.55 | 1.05 | -0.965 (inactive) | -0.0556 | -0.986 | 2.17 (inactive) | 0.976 | -1.12 (inactive) | 0.617 (inactive) | -0.984 (inactive) | 0.938 (inactive) | -0.803 (inactive) | 0.605 (inactive) | 0.535 (inactive) | 1.43 | -0.138
5 | C=C(CCCC)/C(=C/C[C@@H](OC(=O)c1ccncc1)c1ccc(CO)o1)c1cc(C(=O)OC)ccc1OC | 1.25 | -0.1 | 0.743 | -2.63 | -2.58 | 0.0818 | -0.239 (inactive) | -0.812 | -2.01 | -0.269 (inactive) | 0.116 | -0.973 (inactive) | -0.864 (inactive) | -5.02 (inactive) | 0.847 (inactive) | -0.513 (inactive) | 1.15 (inactive) | 0.84 (inactive) | -0.466 | 0.508
6 | O=C1C[C@@](C(=O)O)(c2ccc([N+](=O)[O-])cc2)[C@@H](c2ccc(CO)cc2I)N1CC12CC3CC(CC(C3)C1)C2 | -1.27 | -1.05 | -4.72 | -3.8 | -4.35 | -2.54 | -1.28 (inactive) | -0.811 | -2.41 | -1.77 (inactive) | -1.79 | -4.78 (inactive) | -5.9 (inactive) | -1.49 (inactive) | 1.34 (inactive) | -0.326 (inactive) | -0.401 (inactive) | -0.0671 (inactive) | -6 | -0.17
7 | CCCCC(=C=CC[C@H](O)c1ccccc1OCCO)C[C@H](O)c1cc(Cl)cc(Cl)c1O | 0.441 | -0.0739 | 0.105 | -3.29 | -2.59 | -0.605 | 0.201 (inactive) | -0.655 | -1.13 | 0.135 (inactive) | -0.268 | -4.13 (inactive) | -0.392 (inactive) | -1.69 (inactive) | 0.33 (inactive) | 0.31 (inactive) | 0.504 (inactive) | 0.32 (inactive) | -0.45 | -0.138
8 | C=C(C(=O)CC[C@@H](OC(C)=O)c1ccc(OCCO)cc1)C(C)C | -0.382 | -0.0315 | 0.185 | -1.06 | 0.16 | -0.637 | -0.191 (inactive) | 0.0885 | 0.109 | -0.222 (inactive) | 0.0804 | -0.99 (inactive) | -0.522 (inactive) | -1.51 (inactive) | 1.48 (inactive) | 0.156 (inactive) | -0.248 (inactive) | -0.227 (inactive) | -0.271 | 0.612
9 | O=C(CS)NCCCCCNC(=O)[C@H]1C[C@H]2C(=O)N[C@@H](Cc3ccccc3)C(=O)N2[C@H]1c1cccc(OCCO)c1 | 0.917 | -0.0063 | 0.585 | 0.898 | -0.156 | 1.3 | -0.0668 (inactive) | -0.736 | -0.256 | 0.363 (inactive) | 0.219 | -0.525 (inactive) | 0.782 (inactive) | 0.761 (inactive) | 0.932 (inactive) | -0.572 (inactive) | 1.94 (inactive) | 1.68 (inactive) | 0.889 | 0.0585
